Sampled rows, rich in hits. Any-hit rate of the full collection: about 9.3%.
FLuc modulator = qHTS profiling assay for firefly luciferase inhibitor/activator using purifed enzyme and Km concentrations of substrates (counterscreen for miR-21 project). Luciferin 4-monooxygenase (Photinus pyralis), P08659. purified FLuc, Km substrates, luminescence inhibition. Potency, µM (top dose mostly 57.5 µM), inactives show at the top dose activity change, negative = inhibition, most hits filed as inhibitors. 360,000 compounds, 6.9% hits. AID 588342, 2011;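 further: plate controls were vehicle for no effect and reference inhibitor for full effect; nearly all actives have a fitted effect of over 55% in size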
Target sequence (P08659 whole entry, looked up): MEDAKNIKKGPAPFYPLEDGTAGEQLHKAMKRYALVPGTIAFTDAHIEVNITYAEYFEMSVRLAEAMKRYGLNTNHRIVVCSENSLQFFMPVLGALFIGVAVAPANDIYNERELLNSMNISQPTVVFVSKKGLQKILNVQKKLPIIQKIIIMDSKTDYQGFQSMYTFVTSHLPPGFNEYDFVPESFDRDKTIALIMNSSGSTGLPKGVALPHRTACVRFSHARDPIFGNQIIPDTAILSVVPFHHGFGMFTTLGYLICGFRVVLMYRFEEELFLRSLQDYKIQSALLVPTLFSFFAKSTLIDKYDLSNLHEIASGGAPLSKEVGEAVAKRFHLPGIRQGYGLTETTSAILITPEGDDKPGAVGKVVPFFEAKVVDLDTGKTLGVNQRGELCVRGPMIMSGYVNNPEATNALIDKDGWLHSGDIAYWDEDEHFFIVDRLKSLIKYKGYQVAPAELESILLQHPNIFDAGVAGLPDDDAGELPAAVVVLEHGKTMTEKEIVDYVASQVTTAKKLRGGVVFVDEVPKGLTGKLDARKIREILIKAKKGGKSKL
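Purified P. pyralis luciferase, 10 nM final, with Km-level 10 uM D-luciferin and 10 uM ATP in 50 mM Tris acetate pH 7.5, 10 mM Mg acetate, 0.01% Tween-20, 0.05% BSA; 6-point qHTS titration about 60 µM downward; luminescence read.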
NPC1 prom act = qHTS Assay for NPC1 Promoter Activators; Huh7 NPC1 promoter luciferase reporter, 24 h; Potency, µM (highest dose often 9.22 µM), without a hit: at the highest dose activation, usual class: activators; 320,000 compounds, 2.4% hits; AID 485313, 2010; further: % of control where 0% means no effect; nearly all actives have a fitted effect of over 60% in size
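Luciferase expression driven by the NPC1 promoter was measured in stably transfected Huh7 cells after a 24 h compound incubation, using a luciferase reagent and a luminescence read.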
ELG1 repair inh = qHTS screen for small molecules that inhibit ELG1-dependent DNA repair in human embryonic kidney (HEK293T) cells expressing luciferase-tagged ELG1 | 330,000 compounds, 2.3% hits | Potency, µM (titrated, usually from 46.1 µM), without a hit: top-dose activity change, negative = inhibition, actives largely listed as inhibitors | AID 504467, 2011 | HEK293T ELG1-luciferase reporter, luminescence, 16 h; DNA damage induced by 5-fluorouridine; further: on the % scale 0 is the no-effect control and ±100 the full control effect; nearly all actives have a fitted effect of over 55% in size
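Reporter activity after DNA damage by 5-fluorouridine is monitored. Compound-treated cells incubate 16 hr at 37 °C, then ONE-Glo is added for 30 min before luminescence reading.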
SMN2 splice up = qHTS Assay for Enhancers of SMN2 Splice Variant Expression; HEK293 SMN2-luciferase splicing reporter, luminescence, 30-36 h; Potency, µM (top dose mostly 46.1 µM), for inactives: at the top dose activity change, positive = activation, actives largely listed as activators; 210,000 compounds, 2.8% hits; further: % of control where 0% means no effect; nearly all actives have a fitted effect of over 55% in size
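HEK293 cells carry an SMN2 minigene-luciferase reporter in which exon 7 inclusion puts luciferase in frame. Cells were seeded at 2000 cells/well, attached for 10-12 hours, then exposed to compounds for 30-36 hours at 37C before ONE-Glo luminescence.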
ELG1 genotoxic = qHTS screen for small molecules that induce genotoxicity in human embryonic kidney (HEK293T) cells expressing luciferase-tagged ELG1; HEK293T ELG1-luciferase reporter, luminescence, 16 h; Potency, µM (highest dose often 46 µM), for the others: top-dose activity change, positive = activation, usual class: activators; 330,000 compounds, 1.3% hits; AID 504466, 2011; further: % of control where 0% means no effect; nearly all actives have a fitted effect of over 60% in size
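Screening used a luciferase reporter fused to human ELG1 in HEK293T cells. Luminescence was read on a CCD plate imager after 16 hr exposure and 30 min ONE-Glo incubation.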
Rab9 prom act = qHTS Assay for Rab9 Promoter Activators | Huh7 Rab9 promoter-luciferase reporter, luminescence, 24 h | Potency, µM (highest dose often 9.22 µM), for the others: top-dose activation, negative = inhibition, usual class: activators | 320,000 compounds, 2.8% hits; further: % of control where 0% means no effect; nearly all actives have a fitted effect of over 60% in size
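Using Huh7 cells stably transfected with Rab9 promoter–luciferase, compounds were incubated 24 h at 37 °C, 5% CO2; luciferase luminescence was read 10 min after reagent addition.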
* marks the source's active call; other numbers are inactive results; u = inconclusive; x = no result shown. The call rests on the fitted dose curve; in most records, active means well fitted curve in the direction sought with a large enough effect; inconclusive means small, poorly fitted or top-dose-only effect, or another doubt; inactive means no such curve, though single readings can be large; an effect the other way counts as inactive or inconclusive. Potency means the concentration at half of the fitted maximal effect.

SMILES	FLuc modulator	NPC1 prom act	ELG1 repair inh	SMN2 splice up	ELG1 genotoxic	Rab9 prom act
Cc1cccc(NC(=O)CNC(=O)CCNC(=O)c2ccc(C(C)(C)C)cc2)c1C	u	-1%	u	x	1%	-1%
COc1cccc(C=Nc2ccccc2C(=O)Nc2nccs2)c1OC	6%	14%	u	-6%	u	17%
Cc1c(Cl)cccc1-c1ccc(CNCCSc2nnnn2-c2ccccc2)o1	-15%	x	x	-8%	x	x
O=C(OCC1CC(c2ccccc2)=NO1)c1ccco1 (stereo unspecified)	7.6µM*	-1%	18%	x	2%	1%
Cn1nccc1C(=O)Nc1ccc(OC(=O)c2ccnn2C)cc1	0%	-2%	23µM*	-41%	9%	0%
COc1ccc(NC(=O)c2cccc(OC(F)F)c2)cc1Cl	11µM*	3.5µM*	u	u	5.8µM*	2.2µM*
C/C(Cn1nnc([N+](=O)[O-])n1)=N\NC(=O)c1ccccc1O	11µM*	-1%	u	x	-12%	-4%
CCc1c(C)sc(NC(=O)c2cc3nc(-c4ccc(OC)cc4)cc(C(F)(F)F)n3n2)c1C(=O)OC	0%	x	x	11%	x	x
COc1ccc(Cn2c(SCc3ccc(C(=O)NCc4ccc(C)cc4)cc3)nc3cccnc32)cc1	u	x	x	-17%	x	x
CCc1cccc(NC(=O)c2ccc3c(c2)c(C)c(C)n3Cc2ccc(F)cc2)c1	0%	x	x	x	x	x
CCC(C)C(=O)OC1C2CC3=C4CC(=O)OC(c5ccoc5)[C@]4(C)CCC3[C@@](C)(C2=O)C(CC(=O)OC)C1(C)C (stereo partly specified)	x	x	x	-22%	x	x
CN1CCN(/N=C/c2ccc(OCc3ccccc3)cc2)CC1	9.5µM*	3.5µM*	u	x	u	2.8µM*
COc1ccc2nc(NCc3cccnc3)sc2c1	u	23%	u	x	13%	u
Oc1ccc(N=C/C=C/c2cccc(Br)c2)cc1-c1nc2ccccc2s1	6µM*	u	u	76%	u	u
CC(Oc1cc2oc(=O)c3c(c2cc1Cl)CCC3)C(=O)NCc1ccccn1 (stereo unspecified)	-1%	-5%	-1%	x	0%	1%
C/C(=N\NC(=O)c1cc(-c2cccnc2)nc2ccccc12)c1ccccc1O	u	-36%	u	-82%	u	-33%
N/C(=N\OC(=O)COc1ccc(Cl)cc1)c1cccnc1	u	4%	u	19%	9%	1%
Cc1csc2c(=O)sc(NC(=O)c3ccco3)nc12	u	4%	4%	x	1%	-1%
COc1ccc(/C=N/NC(=O)c2ccccc2O)cc1CSc1ccccn1	19µM*	1%	12%	3%	3%	-10%
C/C(=N\NC(=O)c1ccc(F)cc1)c1cccc(NC(=O)c2ccco2)c1	4.8µM*	20%	3%	3%	2%	30%
CCOC(=O)c1ccc(NC(=O)Oc2cc(C)c(Cl)cc2C(C)C)cc1	-9%	2%	10%	x	5%	4.5µM*
NC1=NC(=O)/C(=C\c2ccco2)S1	17µM*	-3%	-2%	x	2%	0%
CCOC(=O)CC(NC(=O)c1cccc2c1C(=O)N(Cc1cccnc1)C2)c1ccc(OCC)c(OC)c1 (stereo unspecified)	-3%	-7%	-20%	x	-1%	2%
COc1ccccc1OCC(=O)Nc1ccc2c(c1)OCCO2	17µM*	u	u	x	u	u
COc1cc(C(=O)NCCOc2cc(C)cc(C)c2)c(Br)c(OC)c1OC	-1%	-17%	-26%	-14%	1%	-4%
SMILES	FLuc modulator	NPC1 prom act	ELG1 repair inh	SMN2 splice up	ELG1 genotoxic	Rab9 prom act
Cc1ccc(CN2CCN(CCC(C)C)C(CCO)C2)s1 (stereo unspecified)	-1%	-3%	10%	x	2%	-3%
Oc1ccc(C2=NNC(c3ccc(O)cc3)=NN2)cc1	-2%	7%	1%	x	3%	2%
O=C(N/N=C1\CC(c2ccccc2)Oc2ccccc21)c1ccc(O)cc1 (stereo unspecified)	u	3%	18µM*	x	-10%	2%
COc1ccccc1-n1cnc2cc(NCc3ccco3)ccc21	19µM*	-3%	u	7%	u	5%
COC(=O)c1cccc(Nc2nc(-c3cccnc3)nc3ccccc23)c1	-1%	-4%	7.3µM*	x	-11%	-6%
CCN(CC)c1ccc(NC(=O)CN2CCN(S(=O)(=O)c3ccc(C(C)C)cc3)CC2)cc1	-9%	x	x	x	x	x
O=C(COc1cccc(NC(=O)c2cccc([N+](=O)[O-])c2)c1)c1ccc(Br)cc1	u	-1%	9.2µM*	-20%	-9%	1%
Cc1ccc(CCNC(=O)c2ccc(CNS(=O)(=O)c3ccc(F)cc3)cc2)cc1	-3%	x	x	x	x	x
CNC(=O)c1[nH]nc2c1CCc1cc(OC)ccc1-2	17µM*	u	u	x	u	5µM*
COc1cc(OC)cc(C(=O)Nc2ccc(NC(=O)c3ccco3)c(C)c2)c1	12µM*	20%	u	x	u	15%
CCOC(=O)c1sc(=N)n(-c2ccc(OC)cc2)c1C	19µM*	30%	u	14%	u	26%
O=C(Nc1ccc(Br)cc1F)c1cc(S(=O)(=O)NC2CCCC2)ccc1F	-6%	x	x	x	x	x
COc1ccc2nc(-c3ccc(Cl)cc3)cc(C(=O)O)c2c1	8.5µM*	2%	u	x	8%	1%
O=C(Nc1ccc(N2CCCCC2)cc1)c1ccccn1	0.067µM*	u	u	-77%	u	u
COc1ccc(/C(C)=N/NC(=O)c2sccc2-n2cccc2)cc1	u	1%	3%	10%	2%	15%

Screening results from PubChem BioAssay.
